Hits are enriched below; roughly 4.7% of the tested compounds scored in any of these assays.
UBC9 SUMO inh: inhibitors of in vitro SUMOylation cascade, primary screen, biochemical, HTRF, uHTS; HTRF SUMOylation assay, SAE1/SAE2 + UBC9; 290,000 tested, 0.36% active; AID 2006, 2009; inhibition, % at 35 µM; in the data active = inhibition above about 50%, passing the limit was not always enough; inconclusive = no clear call, values can overlap the other calls
Target sequence (P63279 whole entry, looked up): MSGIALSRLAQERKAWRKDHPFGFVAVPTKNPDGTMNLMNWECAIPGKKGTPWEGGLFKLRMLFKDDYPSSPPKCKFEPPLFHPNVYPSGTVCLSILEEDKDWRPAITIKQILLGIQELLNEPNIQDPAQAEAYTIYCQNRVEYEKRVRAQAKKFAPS
PABP polyA inh: PABP poly(A) RNA binding inhibitors, primary screen, biochemical, fluorescence polarization, uHTS; inhibition, % at 35 µM; 290,000 tested, 1% active; AID 2014, 2009;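 note: calls also rest on retests at 20 µM and on dose response follow-up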
eIF4H FP inh: human eIF4H binding inhibitors, primary screen, translation initiation inhibitor project, biochemical, uHTS, fluorescence polarization; Eukaryotic translation initiation factor 4H (Homo sapiens), Q15056; eIF4H fluorescence polarization binding assay; inhibition, % at 35 µM; 290,000 tested, 0.94% active; AID 2012, 2009;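 note: calls also rest on retests at 20 µM and on dose response follow-up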
MLLE-PAM2 inh: inhibitors of PABP1 MLLE–PAM2 peptide binding, primary screen, biochemical, fluorescence polarization, FITC-PAM2, GST-MLLE; Polyadenylate-binding protein 1 (Homo sapiens), P11940; inhibition, % at 20 µM; 360,000 tested, 0.36% active; in the data active = inhibition above about 35%, passing the limit was not always enough;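 note: plate controls were DMSO wells with GST-MLLE for no effect and wells lacking GST-MLLE protein for full effect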
ALR inh: inhibitors of human ALR sulfhydryl oxidase, primary screen, biochemical, H2O2 detection, HRP-luminol luminescence, single point | 290,000 tested, 3.8% active | AID 485317, 2010 | purified ALR, DTT oxidation | inhibition, % (concentration not given with the values) | FAD-linked sulfhydryl oxidase ALR (Homo sapiens), P55789;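 active = mean replicate inhibition above about 79%, with every replicate also reaching it, limit read from the data; inconclusive = only one of the two criteria met; inactive = mean below limit and not every replicate reaching it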
Target sequence (P55789 whole entry, looked up): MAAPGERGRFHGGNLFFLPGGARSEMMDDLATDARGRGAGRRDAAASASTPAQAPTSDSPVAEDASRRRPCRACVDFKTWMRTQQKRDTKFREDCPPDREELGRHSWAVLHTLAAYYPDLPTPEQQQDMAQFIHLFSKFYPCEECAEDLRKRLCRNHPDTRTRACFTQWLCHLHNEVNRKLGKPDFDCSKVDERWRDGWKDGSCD
Efflux pump mplx: inhibitors of Candida efflux pumps in yeast, primary screen, S. cerevisiae, Nile Red, multiplex. inhibition, % at 10 µM. 330,000 tested, 0.44% active. S. cerevisiae Candida pump triplex;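 active = plate passing quality check with inhibition over a set limit, or well fluorescence over plate mean plus 4 SD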;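 note: Nile Red retained in pooled yeast measured as flow cytometry median fluorescence; 0% = buffer negative control and 100% = Enniatin B positive control; higher means more Nile Red kept so more efflux inhibition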
Active calls of the source: *. Unless noted, the rule behind the calls is not given here.

Results for CCCCC(=O)OCC(=O)Nc1ccc(C)c(F)c1 ?
UBC9 SUMO inh: -9.2; PABP polyA inh: -5.0; eIF4H FP inh: -5.3; MLLE-PAM2 inh: -1.5; ALR inh: 0.9; Efflux pump mplx: -0.1

What do the screens show for `CC(=O)Nc1ccc(SCC(=O)Nc2oc(C)c3c(C)n[nH]c(=O)c23)cc1`?
MLLE-PAM2 inh: 25.7; ALR inh: 98.7*; Efflux pump mplx: 0.0

What do the screens show for `COC(=O)c1c(C)[nH]c(C(=O)OCC(=O)c2c(N)n(CC(C)C)c(=O)n(C)c2=O)c1C`?
MLLE-PAM2 inh: 10.2; ALR inh: -0.6; Efflux pump mplx: -0.2

Results for O=c1cc(CSc2ccc(Cl)cc2)[nH]c2[nH]n(-c3ccccc3)c(=O)c12 ?
UBC9 SUMO inh: 27.4; PABP polyA inh: 23.3; eIF4H FP inh: 28.2; MLLE-PAM2 inh: 23.2; ALR inh: 84.7*; Efflux pump mplx: 0.1

What do the screens show for `O=C(COC(=O)c1cccc(Br)c1)NC1CCCCCCC1`?
MLLE-PAM2 inh: 9.8

Results for CCOC(=O)[C@@H](NC(=O)/C=C/[C@H]1O[C@@H](n2ccc(=O)[nH]c2=O)[C@H](O)[C@@H]1O)C(C)C ?
MLLE-PAM2 inh: -2.8

How did O=C(O)c1cc(-c2ccc(O)cc2)on1 do in these assays?
UBC9 SUMO inh: 18.5; PABP polyA inh: -8.6; eIF4H FP inh: -13.8; MLLE-PAM2 inh: -6.9; ALR inh: 4.9; Efflux pump mplx: 0.2

How did Cc1cccc(C(=O)NC(=S)Nc2ccccc2C(=O)O)c1 do in these assays?
UBC9 SUMO inh: 16.5; PABP polyA inh: -1.5; eIF4H FP inh: -10.8; MLLE-PAM2 inh: 37.3; ALR inh: 98.7*; Efflux pump mplx: 0.0

What do the screens show for `O=C(CSc1nncs1)Nc1ccc(N2CCCCC2)cc1`?
MLLE-PAM2 inh: -2.7; ALR inh: 98.4*; Efflux pump mplx: -0.1

Results for Cc1ccc(S(=O)(=O)N2CCN(C(=O)COC(=O)/C=C/c3ccccc3)CC2)c(C)c1 ?
MLLE-PAM2 inh: -3.5; ALR inh: 4.2; Efflux pump mplx: 0.1

How did CCOC(=O)N/N=C/c1ccc(N(CC)CC)cc1O do in these assays?
UBC9 SUMO inh: -19.7; PABP polyA inh: 1.8; eIF4H FP inh: 2.9; MLLE-PAM2 inh: -3.3; ALR inh: 99.4*; Efflux pump mplx: -0.1

What do the screens show for `O=[N+]([O-])c1ccc2c(c1)N([O-])C1(CCCCC1)[N+]2=O`?
UBC9 SUMO inh: 53.7*; PABP polyA inh: 20.8; eIF4H FP inh: 14.6

What do the screens show for `c1ccc(N2CCN(c3nc4ccccc4n4cnnc34)CC2)cc1`?
UBC9 SUMO inh: 1.5; PABP polyA inh: -11.4; eIF4H FP inh: 3.8; MLLE-PAM2 inh: 14.5; ALR inh: 97.4*; Efflux pump mplx: -0.1

Results for COc1ccccc1-n1c(SCC(=O)Nc2ccc(C)cc2)nc(O)cc1=O ?
UBC9 SUMO inh: 3.9; PABP polyA inh: -0.4; eIF4H FP inh: -13.3; MLLE-PAM2 inh: 8.4; ALR inh: 97.9*; Efflux pump mplx: 0.0

How did O=C(N/N=C/c1ccc(N2CCOCC2)cc1)c1ccccc1OCCOc1ccccc1 do in these assays?
UBC9 SUMO inh: 37.2; PABP polyA inh: active; eIF4H FP inh: 104.3*; MLLE-PAM2 inh: -31.5; ALR inh: 8.3; Efflux pump mplx: 0.3

Results for O=C(NC(=S)Nc1ccc(Cc2ccncc2)cc1)c1ccccc1Cl ?
UBC9 SUMO inh: -4.5; PABP polyA inh: 0.2; eIF4H FP inh: 1.5; MLLE-PAM2 inh: 42.7*; ALR inh: -0.4; Efflux pump mplx: 0.1

What do the screens show for `Cc1ccccc1NC(=S)N1CCN(c2ccccc2Cl)CC1`?
UBC9 SUMO inh: -2.0; PABP polyA inh: 9.4; eIF4H FP inh: 2.9; MLLE-PAM2 inh: -82.8; Efflux pump mplx: 0.0

How did COc1ccccc1N1C(=O)CC(N2CCN(c3ccc(F)cc3)CC2)C1=O (stereo not given) do in these assays?
UBC9 SUMO inh: 10.6; PABP polyA inh: 9.4; eIF4H FP inh: -7.9; MLLE-PAM2 inh: -0.4; ALR inh: 96.8*; Efflux pump mplx: -0.2

What do the screens show for `O=C(CSc1oc(-c2cccs2)nc1S(=O)(=O)c1ccccc1)NC1CCCCC1`?
UBC9 SUMO inh: 21.0; PABP polyA inh: -6.1; eIF4H FP inh: -4.3; MLLE-PAM2 inh: -76.8; ALR inh: -1.7; Efflux pump mplx: 0.2

How did N#Cc1c(C(F)(F)F)cc(-c2ccccc2)nc1SCC(=O)Nc1sc2c(c1C#N)CCC2 do in these assays?
UBC9 SUMO inh: 20.6; PABP polyA inh: 55.8*; eIF4H FP inh: 71.6; MLLE-PAM2 inh: 0.1; ALR inh: -3.3; Efflux pump mplx: 0.1

How did CC(=O)N(C(C)=O)n1c(C)nc2sc3c(c2c1=O)CCCC3 do in these assays?
UBC9 SUMO inh: 0.7; PABP polyA inh: -10.3; eIF4H FP inh: -9.0; MLLE-PAM2 inh: -6.9; ALR inh: 96.6*; Efflux pump mplx: -0.1

What do the screens show for `COc1ccc(C(=O)/C=C2\Sc3ccccc3N2C)cc1`?
UBC9 SUMO inh: 7.9; PABP polyA inh: -1.1; eIF4H FP inh: 0.1; MLLE-PAM2 inh: 32.4; ALR inh: 30.7; Efflux pump mplx: 0.0

What do the screens show for `CCN1C(=O)[C@H]2[C@@H](c3ccc(C)cc3)N[C@]3(CCCN(Cc4cccn4C)C3=O)[C@H]2C1=O`?
MLLE-PAM2 inh: -0.6

Results for O=C(NCc1ccccc1)C1Cc2c(-c3ccc4c(c3)OCO4)ccnc2O1 (stereo not given) ?
MLLE-PAM2 inh: -4.4

What do the screens show for `S=c1[nH]nc(C2CCCCC2)n1/N=C/c1ccccc1Br`?
UBC9 SUMO inh: 0.6; PABP polyA inh: -2.3; eIF4H FP inh: -10.6; MLLE-PAM2 inh: -80.2; Efflux pump mplx: 0.0

Compound activity: PubChem BioAssay, several laboratories
